From PubChem BioAssay (NCATS)
Records with an inconclusive call do not appear. Active and inactive are the calls of the source. Calls come from the whole dose curve; as a rule, active = well fitted curve in the direction sought with a large enough effect; inconclusive = small, poorly fitted or top-dose-only effect, or another doubt; inactive = no such curve, though single readings can be large; an effect the other way counts as inactive or inconclusive.

What was measured:
NIH3T3 = experiment: qHTS assay to identify novel small-molecules to repurpose for Merkel cell carcinoma treatment (AID 1296009); settings: MCC and control cell lines, CellTiter-Glo viability, 72 h; at 44.8 µM (top of the series) unless noted; note: nearly all actives have a fitted effect of over 60% in size
In short: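 Cells were treated for 72 hr at 37 degree celsius with compounds in 8- or 11-point dose response. Viability was read by CellTiter-Glo luminescence, normalized to no-cell (cytotoxicity) and DMSO controls.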

C33A = experiment: Primary qHTS to identify gynecologic anti-cancer compounds using libraries of approved drugs and bioactive compounds (AID 1345084); settings: Gynecologic cancer cell panel viability, ATPlite luminescence, 48 h; series mostly up to 57.5 µM; note: % is set by controls: 0 for no effect and ±100 for the full control effect; nearly all actives have a fitted effect of over 55% in size
In short: (§1)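 Cytotoxicity screen measuring ATP content by luciferase luminescence. Each compound is applied at five concentrations for 48 h at 37 C with 5% CO2.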

CAOV3 = experiment: as above; settings: Gynecologic cancer cell panel viability, ATPlite luminescence, 48 h; series mostly up to 57.5 µM
In short: as §1

CASKI = experiment: as above; settings: Gynecologic cancer cell panel viability, ATPlite luminescence, 48 h; series mostly up to 57.5 µM
In short: as §1

Es-2 = experiment: as above; settings: Gynecologic cancer cell panel viability, ATPlite luminescence, 48 h; series mostly up to 57.5 µM
In short: as §1

HeLa = experiment: as above; settings: Gynecologic cancer cell panel viability, ATPlite luminescence, 48 h; series mostly up to 57.5 µM
In short: as §1

Hek293T = experiment: as above; settings: Gynecologic cancer cell panel viability, ATPlite luminescence, 48 h, control line for the selectivity index; series mostly up to 57.5 µM
In short: as §1

JEG-3 = experiment: as above; settings: Gynecologic cancer cell panel viability, ATPlite luminescence, 48 h; series mostly up to 57.5 µM
In short: as §1

OV90 = experiment: as above; settings: Gynecologic cancer cell panel viability, ATPlite luminescence, 48 h; series mostly up to 57.5 µM
In short: as §1

PA-1 = experiment: as above; settings: Gynecologic cancer cell panel viability, ATPlite luminescence, 48 h; series mostly up to 57.5 µM
In short: as §1

SKOV3 = experiment: as above; settings: Gynecologic cancer cell panel viability, ATPlite luminescence, 48 h; series mostly up to 57.5 µM
In short: as §1

Tov-21-G = experiment: as above; settings: Gynecologic cancer cell panel viability, ATPlite luminescence, 48 h; series mostly up to 57.5 µM
In short: as §1

Tov112D = experiment: as above; settings: Gynecologic cancer cell panel viability, ATPlite luminescence, 48 h; series mostly up to 57.5 µM
In short: as §1

CC1(C)CC[C@]2(C(=O)O[C@@H]3O[C@H](CO)[C@@H](O)[C@H](O)[C@H]3O)CC[C@]3(C)C(=CCC4[C@@]5(C)CC[C@H](O[C@@H]6O[C@H](C(=O)O)[C@@H](O[C@@H]7O[C@H](CO)[C@@H](O)[C@H](O)[C@H]7O)[C@H](O)[C@H]6O[C@@H]6O[C@H](CO)[C@@H](O)[C@H](O)[C@H]6O)C(C)(C)C5CC[C@]43C)C2C1 (stereo partly specified)
inactive: outcome (NIH3T3) inactive [at 9.27 µM] | activity change, negative = cytotoxicity (C33A) -1.12% [at 11.6 µM] | activity change, negative = cytotoxicity (CAOV3) 5.45% [at 11.6 µM] | activity change, negative = cytotoxicity (CASKI) 8.01% [at 11.6 µM] | activity change, negative = cytotoxicity (Es-2) -12.1% [at 11.6 µM] | activity change, negative = cytotoxicity (HeLa) 0.908% [at 11.6 µM] | activity change, negative = cytotoxicity (Hek293T) 0.105% [at 11.6 µM] | activity change, negative = cytotoxicity (JEG-3) 18.6% [at 11.6 µM] | activity change, negative = cytotoxicity (OV90) 4.99% [at 11.6 µM] | activity change, negative = cytotoxicity (PA-1) 18.4% [at 11.6 µM] | activity change, negative = cytotoxicity (SKOV3) 10.3% [at 11.6 µM] | activity change, negative = cytotoxicity (Tov-21-G) -2% [at 11.6 µM] | activity change, negative = cytotoxicity (Tov112D) 6.91% [at 11.6 µM]

CC1(O)CC(O)C2C(C(=O)O)=COC(OC3OC(CO)C(O)C(O)C3OC(=O)/C=C/c3ccc(O)cc3)C21 (stereo unspecified)
inactive: outcome (NIH3T3) inactive [at 17.4 µM] | Potency (C33A) | Potency (CAOV3) | outcome (CASKI) | Potency (Es-2) | Potency (HeLa) | Potency (Hek293T) | Potency (JEG-3) | Potency (OV90) | Potency (PA-1) | Potency (SKOV3) | Potency (Tov-21-G) | Potency (Tov112D)

C=C1CCC2C(C)(C)CC(=O)CC2(C)C1CCC(C)CCO (stereo unspecified)
inactive: outcome (NIH3T3) | Potency (C33A) | Potency (CAOV3) | outcome (CASKI) | Potency (Es-2) | Potency (HeLa) | Potency (Hek293T) | Potency (JEG-3) | Potency (OV90) | Potency (PA-1) | Potency (SKOV3) | Potency (Tov-21-G) | Potency (Tov112D)

CC(=O)OC1C(O)C(C)(O)C(/C=C/C(=O)O)C2(C)CCCC(C)(C)C12 (stereo unspecified)
inactive: outcome (NIH3T3) | Potency (C33A) | Potency (CAOV3) | outcome (CASKI) | Potency (Es-2) | Potency (HeLa) | Potency (Hek293T) | Potency (JEG-3) | Potency (OV90) | Potency (PA-1) | Potency (SKOV3) | Potency (Tov-21-G) | Potency (Tov112D)

CC(=O)O[C@@H]1[C@H](O[C@@H]2OC[C@](O)(CO)[C@H]2O)[C@@H](O[C@@H]2O[C@@H](C)[C@H](O)[C@@H](O[C@@H]3O[C@H](CO)[C@@H](O)[C@H](O)[C@H]3O)[C@H]2O)[C@H](OC(=O)[C@]23CCC(C)(C)C[C@H]2C2=CCC4[C@@]5(C)C[C@H](O)[C@H](O[C@@H]6O[C@H](C(=O)O)[C@@H](O)[C@H](O)[C@H]6O)[C@@](C)(C(=O)O)C5CC[C@@]4(C)[C@]2(C)CC3)O[C@@H]1C (stereo partly specified)
inactive: outcome (NIH3T3) inactive [at 9.27 µM] | activity change, negative = cytotoxicity (C33A) -1.36% [at 6.55 µM] | activity change, negative = cytotoxicity (CAOV3) 22.8% [at 6.55 µM] | activity change, negative = cytotoxicity (CASKI) 2.72% [at 6.55 µM] | activity change, negative = cytotoxicity (Es-2) 1.19% [at 6.55 µM] | activity change, negative = cytotoxicity (HeLa) -1.07% [at 6.55 µM] | activity change, negative = cytotoxicity (Hek293T) 4.41% [at 6.55 µM] | activity change, negative = cytotoxicity (JEG-3) -1.98% [at 6.55 µM] | activity change, negative = cytotoxicity (OV90) 0.0108% [at 6.55 µM] | activity change, negative = cytotoxicity (PA-1) 3.28% [at 6.55 µM] | activity change, negative = cytotoxicity (SKOV3) 27% [at 6.55 µM] | activity change, negative = cytotoxicity (Tov-21-G) 0.936% [at 6.55 µM] | activity change, negative = cytotoxicity (Tov112D) -2.6% [at 6.55 µM]

NC(N)=NCCC[C@H](NC(=O)c1sccc1NS(=O)(=O)c1cccc2nsnc12)C(=O)O
inactive: outcome (NIH3T3) | Potency (C33A) | Potency (CAOV3) | outcome (CASKI) | Potency (Es-2) | Potency (HeLa) | Potency (Hek293T) | Potency (JEG-3) | Potency (OV90) | Potency (PA-1) | Potency (SKOV3) | Potency (Tov-21-G) | Potency (Tov112D)

COc1ccc(OC2OC(CO[C@@H]3O[C@@H](C)[C@H](O)[C@@H](O)[C@H]3O)C(O)C(O)C2O)cc1OC (stereo partly specified)
inactive: outcome (NIH3T3) inactive [at 17.4 µM] | Potency (C33A) | Potency (CAOV3) | outcome (CASKI) | Potency (Es-2) | Potency (HeLa) | Potency (Hek293T) | Potency (JEG-3) | Potency (OV90) | Potency (PA-1) | Potency (SKOV3) | Potency (Tov-21-G) | Potency (Tov112D)

C[C@]12CCC[C@](C)(C(=O)O)C1[C@@H](O)[C@@H](O)C13CC(CCC12)C(CO)(O[C@@H]1O[C@H](CO)[C@@H](O)[C@H](O)[C@H]1O)C3 (stereo partly specified)
inactive: outcome (NIH3T3) inactive [at 17.4 µM] | Potency (C33A) | Potency (CAOV3) | outcome (CASKI) | Potency (Es-2) | Potency (HeLa) | Potency (Hek293T) | Potency (JEG-3) | Potency (OV90) | Potency (PA-1) | Potency (SKOV3) | Potency (Tov-21-G) | Potency (Tov112D)

CCC/C=C1\OC(=O)C2=C1CCC(O)C2O (stereo unspecified)
inactive: outcome (NIH3T3) | Potency (C33A) | Potency (CAOV3) | outcome (CASKI) | Potency (Es-2) | Potency (HeLa) | Potency (Hek293T) | Potency (JEG-3) | Potency (OV90) | Potency (PA-1) | Potency (SKOV3) | Potency (Tov-21-G) | Potency (Tov112D)

COc1cc(/C=C/C(=O)OC[C@H]2O[C@@H](OC3CC(C)=C(C(=O)O)C(C)(C)C3)[C@H](O)[C@@H](O)[C@@H]2O)cc(OC)c1O (stereo partly specified)
inactive: outcome (NIH3T3) inactive [at 17.4 µM] | Potency (C33A) | Potency (CAOV3) | outcome (CASKI) | Potency (Es-2) | Potency (HeLa) | Potency (Hek293T) | Potency (JEG-3) | Potency (OV90) | Potency (PA-1) | Potency (SKOV3) | Potency (Tov-21-G) | Potency (Tov112D)

COc1ccc(CCC(=O)O)c(O[C@@H]2O[C@H](CO)[C@@H](O)[C@H](O)[C@H]2O)c1
inactive: outcome (NIH3T3) | Potency (C33A) | Potency (CAOV3) | outcome (CASKI) | Potency (Es-2) | Potency (HeLa) | Potency (Hek293T) | Potency (JEG-3) | Potency (OV90) | Potency (PA-1) | Potency (SKOV3) | Potency (Tov-21-G) | Potency (Tov112D)

C[C@]1(OC(=O)/C=C/c2ccccc2)C[C@@H](O)[C@]2(O)C=CO[C@@H](O[C@@H]3O[C@H](CO)[C@@H](O)[C@H](O)[C@H]3O)[C@@H]21
inactive: outcome (NIH3T3) inactive [at 17.4 µM] | Potency (C33A) | Potency (CAOV3) | outcome (CASKI) | Potency (Es-2) | Potency (HeLa) | Potency (Hek293T) | Potency (JEG-3) | Potency (OV90) | Potency (PA-1) | Potency (SKOV3) | Potency (Tov-21-G) | Potency (Tov112D)
